Measured values: the supplement of paper PMC7695840
Structures can show the parent of a compound that is named as a salt.

What was measured:
[1] = test system: Staphylococcus aureus MW2 delta-mecA (mecA-); experiment: normalized GFP fluorescence (growth of mecA- strain) (fraction of control range); higher = more growth of mecA- strain; settings: compound concentration: 150 uM; cefoxitin: subinhibitory; fluorescent label: GFP
How it was run: (§1)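 Compound at 150 μM (1.5% DMSO) in 1536-well plates received 5 µL/well of pre-induced S. aureus MW2 cells mixed 1:1, gene-carrying with DsRed and gene-deleted with GFP, in LB with a daily-set subinhibitory antibiotic dose, single replicate. After 20 h unshaken at 37 °C, 90% humidity, DsRed (540/590) and GFP (485/520) were measured and scaled per plate between single-strain control medians. Plates with high untreated ratios and rows with DsRed/GFP >10 were excluded.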

[2] = test system: Staphylococcus aureus MW2 (mecA+); experiment: normalized DsRed fluorescence (growth of mecA+ strain) (fraction of control range); higher = more growth of mecA+ strain; settings: compound concentration: 150 uM; cefoxitin: subinhibitory; fluorescent label: DsRed
How it was run: as §1

SMILES	normalized GFP fluorescence [1]	normalized DsRed fluorescence [2]
NC[C@@H]1O[C@H](O[C@H]2[C@@H](O)[C@H](O[C@@H]3[C@@H](O)[C@H](N)C[C@H](N)[C@H]3O[C@H]3O[C@H](CN)[C@@H](O)[C@H](O)[C@H]3N)O[C@@H]2CO)[C@H](N)[C@@H](O)[C@@H]1O	0.217	0.718
CC(=O)CC(c1ccc([N+](=O)[O-])cc1)c1c(O)c2ccccc2oc1=O (stereo unspecified)	0.279	0.29
CN1CCN2c3ncccc3Cc3ccccc3C2C1 (stereo unspecified) [Mirtazapine (Remeron, Avanza)]	0.214	1.07
COc1ccccc1OCC(O)CN1CCN(CC(=O)Nc2c(C)cccc2C)CC1 (stereo unspecified)	0.863	0.62
C[C@H](Cc1cc2c(c(C(N)=O)c1)N(CCCO)CC2)NCCOc1ccccc1OCC(F)(F)F [Silodosin (Rapaflo)]	0.269	1.1
CCC1(C)OC(=O)N(C)C1=O (stereo unspecified)	0.387	0.876
CC(=O)NCCCS(=O)(=O)O	0.628	0.742
Cc1cc2nc3c(=O)[nH]c(=O)nc-3n(CC(O)C(O)C(O)COP(=O)(O)O)c2cc1C (stereo unspecified)	0.933	0.535
CCCCC1C(=O)N(c2ccccc2)N(c2ccccc2)C1=O [Phenylbutazone (Butazolidin, Butatron)]	0.207	0.436
O=C1CN(/N=C/c2ccc(-c3ccc([N+](=O)[O-])cc3)o2)C(=O)N1	0.519	0.706
O=C(O)c1cccc(-c2noc(-c3ccccc3F)n2)c1 [PTC124 (Ataluren)]	0.0948	0.473
CN(C)C/C=C/C(=O)Nc1cc2c(Nc3ccc(F)c(Cl)c3)ncnc2cc1O[C@H]1CCOC1 [Afatinib (BIBW2992)]	-0.00507	1.68
CCN(CC)CCOC(=O)c1ccc(N)cc1	0.335	0.634
CCCCC(=O)O[C@H]1CC[C@H]2[C@@H]3CCc4cc(O)ccc4[C@H]3CC[C@]12C	0.109	0.605
Cc1nc2n(c(=O)c1CCN1CCC(c3noc4cc(F)ccc34)CC1)CCCC2O (stereo unspecified)	0.379	0.72
Cc1cnc(C(=O)NCCc2ccc(S(=O)(=O)NC(=O)NC3CCCCC3)cc2)cn1	0.553	0.734
CNC(=O)CN(CCN(CCN(CC(=O)O)CC(=O)NC)CC(=O)O)CC(=O)O.O.[Gd] [Gadodiamide (Omniscan)]	0.443	0.566
S=c1[nH]cnc2nc[nH]c12	0.195	0.762
N=C(N)N1CCc2ccccc2C1	0.353	0.808

SMILES	normalized GFP fluorescence [1]	normalized DsRed fluorescence [2]
OCC(S)CS (stereo unspecified)	0.185	0.549
NC(=O)c1cn(Cc2c(F)cccc2F)nn1 [Rufinamide (Banzel)]	0.199	0.955
CS(=O)(=O)OCCCCOS(C)(=O)=O	0.346	0.573
COc1cc2nc(N3CCN(C(=O)C4COc5ccccc5O4)CC3)nc(N)c2cc1OC (stereo unspecified) [Doxazosin mesylate]	0.0162	1.12
O=C(c1ccc(OCCN2CCCCC2)cc1)c1c(-c2ccc(O)cc2)sc2cc(O)ccc12	-0.00866	0.747
CCN1CCCC(OC(=O)C(c2ccccc2)c2ccccc2)C1 (stereo unspecified)	0.427	0.501
CCCCCC(C)N (stereo unspecified)	0.403	0.663
Cc1ncc(CO)c(CO)c1O	0.208	0.816
CCN[C@H]1C[C@H](C)S(=O)(=O)c2sc(S(N)(=O)=O)cc21 [Dorzolamide HCL]	0.422	0.697
NC(=O)C1(N2CCCCC2)CCN(CCCC(=O)c2ccc(F)cc2)CC1	0.529	0.733
CSCC[C@H](NC(=O)[C@H](Cc1c[nH]c2ccccc12)NC(=O)CCNC(=O)OC(C)(C)C)C(=O)N[C@@H](CC(=O)O)C(=O)N[C@@H](Cc1ccccc1)C(N)=O	0.461	0.68
CN1CCN(c2c(F)cc3c(=O)c(C(=O)O)cn(CCF)c3c2F)CC1 [Fleroxacin (Quinodis)]	0.0169	0.075
NC[C@@H]1O[C@H](O[C@H]2[C@@H](O)[C@H](O[C@@H]3[C@@H](O)[C@H](N)C[C@H](N)[C@H]3O[C@H]3O[C@H](CO)[C@@H](O)[C@H](O)[C@H]3N)O[C@@H]2CO)[C@H](N)[C@@H](O)[C@@H]1O	0.422	0.794
CN(C)CCOC(c1ccc(Cl)cc1)c1ccccn1 (stereo unspecified)	0.55	0.618
Nc1ncn([C@H]2C[C@H](O)[C@@H](CO)O2)c(=O)n1 [Decitabine]	0.242	0.802
CC[N+](C)(C)Cc1ccccc1Br	0.178	0.523
CC1=C(C(=O)O)N2C(=O)[C@@H](NC(=O)[C@H](N)c3ccccc3)[C@H]2SC1	0.18	1.02
COc1cc(OC)c(C(=O)CCCN2CCCC2)c(OC)c1 [Buflomedil HCl]	0.4	0.499
O=C(O)C1(C(=O)O)CCC1.[NH2-].[NH2-].[Pt+2]	0.26	0.886
